# According to PubChem BioAssay:
# A number with no mark means an inactive call. How the calls were made is not given here.
# Target: Pantothenate synthetase (Mycobacterium tuberculosis (strain ATCC 25618 / H37Rv)) (UniProt P9WIL5)
# Test: Coupled enzyme confirmation of inhibitors against recombinant Mtb PanC (AID 375);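 further: 0% = full reaction with vehicle and 100% = no enzyme background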
# Conditions: coupled enzyme assay; at 10 µM, stronger effect = higher value
# Chain of Pantothenate synthetase (Mycobacterium tuberculosis (strain ATCC 25618 / H37Rv)) (P9WIL5 whole entry, looked up): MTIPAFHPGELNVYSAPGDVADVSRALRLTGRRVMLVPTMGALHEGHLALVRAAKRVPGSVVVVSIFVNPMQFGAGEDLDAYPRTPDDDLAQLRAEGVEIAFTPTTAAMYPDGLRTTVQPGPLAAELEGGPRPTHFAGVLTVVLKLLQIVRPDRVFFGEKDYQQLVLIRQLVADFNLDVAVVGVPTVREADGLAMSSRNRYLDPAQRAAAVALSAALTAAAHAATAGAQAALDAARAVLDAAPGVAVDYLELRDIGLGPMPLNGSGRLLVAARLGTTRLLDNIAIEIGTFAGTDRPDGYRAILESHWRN
row,Structure (SMILES),inhibition [%]
1,CCOC(=O)c1ccc(NC(=O)N2CCN(Cc3cccc(F)c3)CC2)cc1,0
2,CCOP(=O)(c1ccc(N(C)C)cc1)C(O)c1c(Cl)cccc1Cl (stereo not drawn),0
3,NC(=O)C1(N2CCCCC2)CCN(C(=O)Nc2ccccc2C(F)(F)F)CC1,1
4,O=C(Nc1ccc(N2CCOCC2)c(Cl)c1)c1ccc(Br)o1,0
5,COc1cc(C2C(C(=O)c3ccc(C)o3)=C(O)C(=O)N2c2cc(C)on2)cc(Br)c1O (stereo not drawn),0
6,COc1cccc2c(=O)cc(C)n(CC(=O)Nc3ccc(C)c(C)c3)c12,0
7,Fc1ccc(-c2ccc(-c3nn4c(-c5ccco5)nnc4s3)o2)cc1,14
8,O=C(OCCN=C1NS(=O)(=O)c2ccccc21)C1CC(=O)N(c2ccc(Cl)cc2)C1 (stereo not drawn),0
9,Cc1nc(CNS(=O)(=O)c2ccc3c(c2)OCCO3)cs1,0
10,CCOc1ccccc1-c1nc(-c2ccc(NC(=O)Cc3ccccc3OC)cc2)no1,2
11,CCOc1cc(C(=O)N(C)Cc2cc3cc(OC)ccc3[nH]c2=O)cc(OCC)c1OCC,0
12,Cc1cc(NC(=O)CSc2ccc(Cl)cc2)no1,0
13,Cc1c(NC(=O)C2(c3ccccc3)CCOCC2)c(=O)n(-c2ccccc2)n1C,3
14,Cc1ccc(-c2nnc(N(C)C(=O)c3ccccn3)s2)cn1,0
15,COc1cc(NC(=O)Cc2cccs2)ccc1-n1cnnn1,10
16,Cc1ccc(NCc2nnc(SCC(=O)N3CCCCC3)n2CC2CCCO2)c(C)c1 (stereo not drawn),3
17,COc1ccc(C2N(C(=O)c3ccccc3)CCN2C(=O)c2ccccc2)cc1,0
18,COc1ccc(Cl)cc1N1CC(c2nc3ccccc3[nH]2)CC1=O (stereo not drawn),6
19,CCOC(=O)N1CCC(NC(=O)c2cnn3ccccc23)CC1,0
20,O=C(C1CCCN(S(=O)(=O)c2cccnc2)C1)N1CCn2c1nc1ccccc12 (stereo not drawn),0
21,C=CCn1c(SCC(=O)c2ccc(OC)cc2)nnc1C(C)NC(=O)c1cccs1 (stereo not drawn),0
22,Cc1ccccc1CN1CCNC1=O,0
23,COc1ccc(CC(=O)OCc2nnc(C3COc4ccccc4O3)o2)cc1OC (stereo not drawn),0
